# Assay results as given in PubChem BioAssay AID651860 (Broad Institute, 2012).
# Entries with a potency or affinity are not part of this list. Activity calls are given as the source filed them.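 Rule for the calls: active = compounds lowering HepG2 cell ATP luminescence with a fitted half-maximal concentration at most twice the top tested dose; inconclusive = flat fit with 30 to 70 percent signal loss, or poor fit; inactive = the rest.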
# Assay: HepG2 cell cytotoxicity, dose response, cytotoxicity control, luminescence plate reader, powder samples, set 2 (AID 651860)
# Conditions: HepG2 viability, CellTiter-Glo ATP luminescence, 48 h; series mostly up to 26 µM; activity change, negative = cytotoxic: at the top concentration
SMILES,"activity change, negative = cytotoxic",outcome
O=C(NCCc1ccccc1)c1ccccc1C(=O)NC[C@@H]1c2ccccc2CCN1C(=O)C1CCCCC1C(=O)O (some centres undefined),3.84% (inactive),
COC(=O)[C@H]1CCCC[C@H]1C(=O)N1CCc2ccccc2[C@H]1CN1C(=O)c2ccccc2C1=O,7.57% (inactive),
O=C(O)[C@H]1CCCC[C@H]1C(=O)N1CCc2ccccc2C1CCN1C(=O)c2ccccc2C1=O (some centres undefined),3.26% (inactive),
O=S(=O)(Nc1nc(NCC2CCCCC2)nc2ccccc12)c1ccccc1,14% (inactive),
O=C1c2ccccc2C(=O)N1C[C@H]1NCCc2ccccc21,12.9% (inactive),
Cc1ccc(S(=O)(=O)NNc2nc(NCC(N)=O)nc3ccccc23)cc1,-9.05% [at 12 µM] (inactive),
C=CC(=O)NC[C@@H]1c2ccccc2CCN1C(=O)[C@@H]1CCCC[C@@H]1C(=O)O,9.58% [at 12 µM] (inactive),
CCOC(=O)C(C(=O)OCC)c1cc(CNS(=O)(=O)c2ccc(C)cc2C)c2ccccc2n1,-9.04% (inactive),
O=C(O)c1ccccc1C(=O)NC[C@@H]1c2ccccc2CCN1C(=O)[C@@H]1CCCC[C@@H]1C(=O)O,1% (inactive),
Cc1ccc(S(=O)(=O)NC(=O)[C@@H]2c3ccccc3CCN2C(=O)[C@@H]2CCCC[C@@H]2C(=O)O)cc1,,inactive
Cc1cc(C)c(S(=O)(=O)Nc2nc(NCCO)nc3ccccc23)c(C)c1,-0.961% (inactive),
CCOC(=O)C(C(=O)OCC)c1cc(CN2C(=O)c3ccccc3C2=O)c2ccccc2n1,7.52% (inactive),
Cc1ccc(S(=O)(=O)Nc2cc(C(C(=O)OC(C)C)C(=O)C(F)(F)F)c(O)c3ccccc23)c(C)c1 (centres undefined),-11.9% (inactive),
COc1ccccc1CCNC(=O)[C@@H]1c2ccccc2CCN1C(=O)C1CCCCC1C(=O)O (some centres undefined),,inactive
COC(=O)[C@@H]1CCCC[C@@H]1C(=O)N1CCc2ccccc2[C@@H]1CN1C(=O)c2ccccc2C1=O,-17.5% (inactive),
O=C1c2ccccc2C(=O)N1C[C@@H]1c2ccccc2CCN1C(=O)C1CCCCC1,-16.3% (inactive),
O=C1c2ccccc2C(=O)N1CC1c2ccccc2CCN1C(=O)Cc1ccccc1 (centres undefined),-3.5% [at 6 µM] (inactive),

SMILES,"activity change, negative = cytotoxic",outcome
O=C(O)[C@@H]1CCCN1C(=O)N1CCc2ccccc2[C@H]1CN1C(=O)c2ccccc2C1=O,-13.9% (inactive),
O=C(O)[C@H]1CCCC[C@H]1C(=O)N1CCc2ccccc2C1 (racemic),-1.55% (inactive),
O=C(NCCO)c1ccccc1C(=O)NC[C@@H]1c2ccccc2CCN1C(=O)C1CCCCC1C(=O)O (some centres undefined),-4.28% (inactive),
O=C(O)c1ccccc1C(=O)N1CCc2ccccc2C1CN1C(=O)c2ccccc2C1=O (centres undefined),3.68% (inactive),
O=C(O)CCC(=O)N1CCc2ccccc2C1CN1C(=O)c2ccccc2C1=O (centres undefined),2.6% (inactive),
O=C(O)/C=C\C(=O)N1CCc2ccccc2C1CN1C(=O)c2ccccc2C1=O (centres undefined),3.21% (inactive),
O=C(O)C1CCCCC1C(=O)N1CCCCC1CN1C(=O)c2ccccc2C1=O (centres undefined),-10.9% (inactive),
O=C(NC[C@@H]1c2ccccc2CCN1C(=O)[C@@H]1CCCC[C@@H]1C(=O)O)c1ccc(CN2CCOCC2)cc1,-12.1% (inactive),
O=C(O)C1CCCCC1C(=O)N1CCc2ccccc2C1CN1Cc2ccccc2C1=O (centres undefined),-6.56% (inactive),
O=C(Oc1cc(CN2C(=O)c3ccccc3C2=O)c2ccccc2[n+]1[O-])c1cccc(Cl)c1,-8.9% (inactive),
C[C@@H](NC(=O)C1CCCC[C@H]1C(=O)O)c1ccccc1 (mixture of isomers),0.345% (inactive),
O=C(O)C1CCCCC1C(=O)N1CCc2ccccc2[C@H]1C(=O)NC12CC3CC(CC(C3)C1)C2 (some centres undefined),-5.48% (inactive),
NC(=O)c1ccccc1C(=O)NC[C@@H]1c2ccccc2CCN1C(=O)[C@@H]1CCCC[C@@H]1C(=O)O,-1.73% (inactive),
CCOC(=O)C(C(=O)OCC)c1nc(NS(=O)(=O)c2c(C)cc(C)cc2C)c2ccccc2n1,2.58% (inactive),
COC(=O)[C@@H]1CCCC[C@@H]1C(=O)N1CCc2ccccc2[C@H]1CN1C(=O)c2ccccc2C1=O,-4.15% (inactive),
Cc1ccccc1S(=O)(=O)Nc1cc(C(C(=O)OC(C)C)C(=O)C(F)(F)F)c(O)c2ccccc12 (centres undefined),-6.55% (inactive),
O=C(NC[C@@H]1c2ccccc2CCN1C(=O)[C@@H]1CCCC[C@@H]1C(=O)O)c1ccccc1,-9.07% (inactive),
